hgDAF12 agonist – agonists of H. glycines DAF-12 nuclear receptor; HEK293 GAL4-hgDAF12 UAS-luciferase reporter, agonist luminescence; normalized to butyrate control; AID 687014; 370,000 tested, 1.8% active; activation, % at 6.8 µM;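 active means activation above a cutoff set at the mean of all screened compounds plus 3 SD, cut at about 10% in these data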;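 further: 0% = DMSO wells and 100% = sodium butyrate wells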
hcDAF12 agonist – H. contortus DAF-12 activation, primary screen | HEK293 hcDAF-12 lit1-tk-luc reporter, luminescence; 0% DMSO, 100% Δ7-dafachronic acid | activation, % at 6.8 µM | 370,000 tested, 1.4% active | AID 652067;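 active means activation above the mean of all tested compounds plus 3 SD, cut at about 5.5% in these data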;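 further: 100% = response to 3 µM Δ7-dafachronic acid high control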
DAX1 inh-1 – inhibitors of human orphan nuclear receptor DAX1 (NR0B1). HEK293 Gal4-DAX1 luciferase reporter, luminescence. 340,000 tested, 0.99% active. inhibition, % at 6.75 µM;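 active means inhibition above the mean over all tested compounds plus 3 SD, cut at about 4.2% in these data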;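 further: 0% = DAX1-transfected cells with DMSO and 100% = empty-vector control cells with DMSO; inhibition shows as a rise in luminescence from relieved DAX1 repression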
Target sequence (P51843 207-470 limits assumed): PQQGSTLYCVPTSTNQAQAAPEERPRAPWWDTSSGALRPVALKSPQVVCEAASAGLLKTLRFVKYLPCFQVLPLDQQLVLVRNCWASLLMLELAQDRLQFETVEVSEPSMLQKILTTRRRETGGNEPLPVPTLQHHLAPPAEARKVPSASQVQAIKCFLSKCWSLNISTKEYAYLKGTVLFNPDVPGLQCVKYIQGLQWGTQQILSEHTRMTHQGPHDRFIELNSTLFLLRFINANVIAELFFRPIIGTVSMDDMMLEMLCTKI
DAX1 inh-2 – blocks DAX1 repression of SF-1 activated StAR promoter | AID 652010 | inhibition, % at 6.8 µM | HEK293T StAR-luciferase reporter, SF-1/DAX-1 repression relief | 370,000 tested, 1.1% active;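 active means inhibition above the mean over all tested compounds plus 3 SD, cut at about 3.6% in these data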;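 further: 0% = DAX-1 cells with DMSO and 100% = cells lacking DAX-1 with DMSO; higher inhibition means more luminescence from relief of DAX-1 repression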
ssDAF12 agonist – activates DAF-12 receptor from parasite S. stercoralis | HEK293 ssDAF-12/GRIP1 lit1-tk-luc reporter, luminescence; % of 3 µM dafachronic acid response | 370,000 tested, 1% active | activation, % at 6.8 µM;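 active means activation above the mean over all tested compounds plus 3 SD, cut at about 0.9% in these data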;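 further: 0% = DMSO-only wells and 100% = 3 µM delta7-dafachronic acid wells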
AHR activator – activates the human aryl hydrocarbon receptor. AHR-responsive luciferase reporter cells, luminescence. P35869. 320,000 tested, 2.5% active. activation, % at 5 µM; in the data active means activation above about 47%;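 further: 0% = vehicle wells and 100% = reference agonist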
Numbers without * were called inactive; · = no result shown. Rows were chosen to be rich in hits. Some 5.7% of all compounds tested hit in one or more screens of this group.

SMILES	hgDAF12 agonist	hcDAF12 agonist	DAX1 inh-1	DAX1 inh-2	ssDAF12 agonist	AHR activator
O=[N+]([O-])c1ccccc1/C=N/Nc1nc(N2CCCC2)nc(N2CCCC2)n1	-3.6	-1.1	-0.1	2.0	-1.7	51.2*
O=C(O)c1ccc(S(=O)(=O)c2ccc3c(c2)C(=O)N(NC(=O)c2cccnc2)C3=O)cc1	4.5	-0.8	-0.9	-0.3	-0.9	26.6
O=C(CCc1nc2ccccc2c(=O)[nH]1)NCc1ccccn1	2.8	-0.8	0.7	0.1	-0.9	1.3
O=S(=O)(c1ccccc1)N1c2cc(Cl)ccc2Oc2nc3ccccc3nc21	1.5	0.6	-0.5	0.1	-0.5	74.3*
O=C(CCCn1c(=S)[nH]c2cc3c(cc2c1=O)OCO3)N1CCN(c2ccc(F)cc2)CC1	-2.1	1.3	-0.7	-0.3	-0.5	3.0
COc1ccccc1Nc1nnc(SCC(=O)NC(=O)Nc2ccc3c(c2)OCCO3)s1	-2.8	-2.1	0.5	-0.7	-1.1	6.0
S=c1[nH]nc(-c2ccc3ccccc3n2)n1-c1ccccc1Cl	-1.0	1.5	-0.9	-0.5	-0.1	5.1
O=C(OCc1nc2ccccc2s1)c1ccc(Br)s1	5.0	2.7	2.0	0.0	1.1*	8.4
CC(=O)Nc1ccccc1C(=O)N1CCN(Cc2ccccc2)CC1	-1.3	-1.4	3.0	0.3	-1.6	0.4
Clc1cc(Cl)cc(Nc2ncnc(-n3cccc3)n2)c1	0.0	-0.1	·	0.1	-1.1	54.1*
c1cnc(Sc2ccc3nnnn3n2)nc1	1.7	-0.7	1.0	-0.5	1.3*	4.4
CCc1nnc(NC(=O)CCn2cnc3ccccc3c2=O)s1	-3.1	-1.7	·	0.5	1.0*	2.5
Fc1ccc(-c2nnc(Cc3ccc(Cl)cc3)o2)cc1	12.1*	-0.7	1.5	1.3	-0.6	-3.2
O=C(NCCN1CCCC1)c1ccc2c(c1)N(Cc1cccc(Cl)c1)C(=O)c1ccccc1S2(=O)=O	-0.4	6.2*	-0.1	1.1	-1.1	3.3
CCC(=O)N1CCc2cc(S(=O)(=O)CCC(=O)Nc3cccc(C)n3)ccc21	-0.7	-1.2	-1.7	0.0	-0.1	-2.9
Cc1c(Cl)cccc1N1C(=O)CC(NNC(=O)c2cccs2)C1=O (stereo not drawn)	10.4*	4.2	0.4	1.5	-0.3	1.1
N#Cc1ccc(OCc2nnc(SCC(=O)c3ccccc3)n2-c2ccccc2)cc1	0.7	-1.0	-1.0	-0.2	-1.2	-0.8
O=C(NCCNCCO)c1c(O)c2cccc3c2n(c1=O)CCC3	2.7	0.2	1.8	0.1	-1.2	58.1*
CC1=C(C(=O)OC2CCC(C)CC2)C(c2ccc(O)c([N+](=O)[O-])c2)NC(=O)N1 (stereo not drawn)	-1.9	-1.0	-1.2	0.5	-1.3	1.9
Cc1ccc([N+](=O)[O-])cc1NC(=O)C1CCN(S(C)(=O)=O)CC1	1.0	-0.1	-0.9	0.7	-1.6	-1.5
CCCCCCCCCC1NC(C(=O)O)Cc2c1[nH]c1ccccc21 (stereo not drawn)	-0.7	1.3	-0.5	-0.9	-0.6	·
CCN(CC)C(=O)COc1ccc2oc(-c3ccco3)cc(=O)c2c1	5.9	0.4	1.0	0.0	-0.7	6.3
CCNC(=S)N1N=C2c3ccccc3CCC2C1c1ccc(F)cc1 (stereo not drawn)	0.3	0.6	·	0.4	-0.2	51.4*
COc1cc(C2NC(=O)NC(C)=C2C(=O)OCC2CCCCC2)ccc1O (stereo not drawn)	-1.2	-2.7	0.5	-0.1	-1.4	1.1
COc1ccccc1C(=O)NNC(=O)c1ccc(Br)o1	5.9	3.5	0.9	3.4	0.1	55.2*
SMILES	hgDAF12 agonist	hcDAF12 agonist	DAX1 inh-1	DAX1 inh-2	ssDAF12 agonist	AHR activator
COC(=O)[C@@H](C)NC(=O)c1ccc2oc(CCc3ccccc3)nc2c1	11.2*	4.1	2.7	0.5	-0.2	8.0
CCCc1nc2ccc(C(=O)OC)cn2c1Cc1ccccc1OC	1.2	-0.2	·	4.2*	0.0	·
CCOC(=O)C1C(=O)NC(c2ccccc2)=NC1c1ccc(O)c(OC)c1 (stereo not drawn)	1.4	-0.4	-0.9	-0.7	-0.7	2.5
O=C(O)C1(c2ccccc2)CCN(S(=O)(=O)c2ccc(Br)cc2)CC1	-3.1	-0.1	-1.8	-0.9	-0.7	-2.2
Cc1ccc(O)c(NC(=O)c2noc3c2CCCCC3)c1	3.5	-0.4	0.6	0.8	-0.1	23.7
CC(=NCCc1c(C)[nH]c2ccc(OCc3ccccc3)cc12)C1=C(O)CC(c2ccccc2)CC1=O (stereo not drawn)	-0.7	-3.2	-1.1	-0.2	-0.4	77.4*
O=C(NCc1ccccc1)[C@@H]1CCCN1C(=O)[C@H]1CCCN1C(=O)c1ccc(F)c(C(F)(F)F)c1	-1.0	-1.5	·	-0.5	-0.9	·
O=C(C1=C(O)C(=O)N(c2ccccc2)C1c1ccc([N+](=O)[O-])cc1)c1cccs1 (stereo not drawn)	-1.0	1.0	0.3	-1.2	-1.4	-0.3
NC(=O)c1ccc(NC(=O)COC(=O)CC2Sc3ccccc3NC2=O)cc1 (stereo not drawn)	3.4	4.0	0.9	1.7	1.2*	13.4
Cc1c(C(=O)Nc2ccccc2)cnn1-c1ccccc1	10.0	5.4	2.3	1.5	-0.5	-4.9
COc1ccc(N(CC(=O)NCc2ccccc2OC)S(=O)(=O)c2ccccc2)cc1	0.2	-2.2	0.8	-0.4	-0.8	12.0
Cc1occc1C(=O)/C(C#N)=C/c1ccc(O)c(Br)c1	2.6	-1.3	0.1	-0.1	-0.5	0.3
O=C(N/N=C/c1ccc(F)cc1)c1cc(-c2ccco2)nc2ccccc12	-0.2	2.0	0.1	-2.1	-0.6	11.8
COc1ccc([C@H]2C(C(=O)O)=C[C@@H](C(C)(C)C)N2S(=O)(=O)c2ccccc2)cc1	-1.7	-0.8	-0.6	0.1	-1.4	1.4
CC(c1nnc(SCC(=O)Nc2cccnc2Cl)n1Cc1ccccc1)N(C)C (stereo not drawn)	1.6	-2.4	0.7	0.4	-1.9	-4.1
CCOc1ccccc1N1CC(C(=O)Nc2c(C)n(C)n(-c3ccccc3)c2=O)CC1=O (stereo not drawn)	1.4	-0.6	-0.3	-0.3	-1.0	-1.6
O=C(Cn1cnc2ccccc2c1=O)Nc1ccc(S(=O)(=O)N2CCOCC2)cc1	3.8	-0.4	0.1	-0.1	-1.2	47.5*
CC(=O)c1ccc(NC(=O)Nc2ccncc2)cc1	6.9	-0.8	-1.6	-0.2	-1.4	0.5
COc1cccc(-c2nnn(CC(C)=O)n2)c1	11.1*	3.8	0.6	1.2	-0.5	17.2
Cc1ccc(S(=O)(=O)c2nc(N3CCOCC3)sc2Cl)cc1	-2.1	0.9	1.6	-0.1	-1.4	-4.2
O=S(=O)(c1ccccc1)N1CN(c2ccc(F)cc2F)c2nc3ccccc3nc21	2.3	0.9	·	0.7	-0.9	10.3
O=C(Nc1ccc(N2CCCC2)c(Cl)c1)c1ccco1	12.2*	3.3	-1.3	3.5	0.0	-0.3
COC(=O)c1c(C)c[nH]c1C	1.8	-0.9	5.3*	0.5	-1.2	0.3
COCCn1c(C)cc(/C=C(\C#N)C(=O)OCC(=O)Nc2ccc(S(N)(=O)=O)cc2)c1C	7.6	6.4*	5.0*	-0.7	-0.1	·

Screens (PubChem)
